# In paper PMC4336329 (PLoS ONE, 2015):
# Screen size: about 310,000 compounds; about 14,000 (4.5%) showed an effect of 50% or more. The effect is printed as a negative number. What follows is part of a selection rich in strong results, with near analogues and random picks from the rest.
# Target: human ether-à-go-go-related gene (hERG) potassium channel (human, UniProt Q12809)
# Assay: primary screen, population patch clamp on CHO cells stably expressing hERG; higher = less effect of the substance
# 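Also: peak tail current of the secondary pulse compared with the same well before compound.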
# Sequence of human ether-à-go-go-related gene (hERG) potassium channel (Q12809 whole entry, looked up): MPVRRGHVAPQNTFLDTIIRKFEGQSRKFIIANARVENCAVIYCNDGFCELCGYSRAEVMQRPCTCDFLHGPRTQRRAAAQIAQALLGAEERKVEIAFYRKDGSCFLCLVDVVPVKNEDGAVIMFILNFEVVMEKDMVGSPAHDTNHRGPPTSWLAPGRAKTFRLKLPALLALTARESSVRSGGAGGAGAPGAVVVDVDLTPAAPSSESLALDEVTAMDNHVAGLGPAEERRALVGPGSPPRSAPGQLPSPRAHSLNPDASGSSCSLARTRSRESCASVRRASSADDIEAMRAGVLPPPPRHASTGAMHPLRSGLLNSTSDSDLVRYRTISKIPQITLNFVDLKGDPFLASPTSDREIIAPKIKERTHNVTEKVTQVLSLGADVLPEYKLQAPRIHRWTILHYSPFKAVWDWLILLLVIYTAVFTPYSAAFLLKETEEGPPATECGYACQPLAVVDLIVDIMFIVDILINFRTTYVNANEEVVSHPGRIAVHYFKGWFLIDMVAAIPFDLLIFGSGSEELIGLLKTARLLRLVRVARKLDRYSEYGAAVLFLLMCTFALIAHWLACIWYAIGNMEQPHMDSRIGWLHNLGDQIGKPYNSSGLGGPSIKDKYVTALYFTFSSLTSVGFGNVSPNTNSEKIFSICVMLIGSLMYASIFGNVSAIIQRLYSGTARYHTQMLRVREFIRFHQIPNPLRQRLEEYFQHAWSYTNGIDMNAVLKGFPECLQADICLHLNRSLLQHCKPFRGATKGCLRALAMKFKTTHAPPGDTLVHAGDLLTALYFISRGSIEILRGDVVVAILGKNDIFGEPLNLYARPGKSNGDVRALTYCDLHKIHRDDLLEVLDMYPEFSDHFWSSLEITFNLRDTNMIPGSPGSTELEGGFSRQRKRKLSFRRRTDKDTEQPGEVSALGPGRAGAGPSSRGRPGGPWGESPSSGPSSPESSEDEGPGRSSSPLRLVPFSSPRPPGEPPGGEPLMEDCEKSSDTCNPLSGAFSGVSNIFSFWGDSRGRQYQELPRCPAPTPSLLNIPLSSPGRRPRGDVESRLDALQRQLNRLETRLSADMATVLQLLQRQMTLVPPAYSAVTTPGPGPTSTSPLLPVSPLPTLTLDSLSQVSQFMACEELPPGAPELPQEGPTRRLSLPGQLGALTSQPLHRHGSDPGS
row,Compound,"hERG current change (%, negative = inhibition) at 10uM [%]"
1,CC1(OC(=O)C2CCCC2)C(=O)C=C2C=C(c3ccsc3)N(Cc3ccccc3)C=C2C1=O (centres unmarked),-52.5
2,CCN(CC)CCCn1c2c(c(SCC(=O)Nc3cc(OC)cc(OC)c3)nc1=O)CCC2,-64.4
3,COC(=O)CCC(=O)N(C)CC1CCCN(CCc2cccc(C(F)(F)F)c2)C1 (centres unmarked),-61.9
4,CCN(CC)CCN(Cc1cc2cc3c(cc2[nH]c1=O)OCCO3)C(=S)NCC(C)C,-4.96
5,COc1ccccc1-c1coc2c(CN3CCN(CCO)CC3)c(O)ccc2c1=O,17.7
6,CC(C)CC1c2[nH]c3ccccc3c2CCN1C(=O)c1cnccn1 (centres unmarked),3.61
7,O=C(CN1CCCC1)Nc1cc(C(F)(F)F)cc(C(F)(F)F)c1,-17.9
8,CCCN1C2CCCC1CC(NC(=S)Nc1cccc(C)c1)C2 (centres unmarked),-44.5
9,CCN1CCN(c2ccc(S(=O)(=O)N3CCOCC3)cc2NC(=O)/C=C/c2ccc(C)cc2)CC1,-46
10,CC(=O)c1cccc(NC(=O)NCc2cccnc2)c1,12.2
11,CCCCCC(O)(CCN1CCCCC1)c1ccc(OCC)cc1.Cl (centres unmarked),-77.1
12,CCOC(=O)c1csc(N)c1-c1ccc([N+](=O)[O-])cc1,6.52
13,C=C1C(=O)O[C@H]2C1CC[C@@](C)(O)C13C=CC(C)(C21)C1(C3)C(=O)O[C@@H]2C3C(C)=CCC3[C@](C)(O)C[C@H](OC(C)=O)C21 (some centres unmarked),2.81
14,CCCOc1cccc(NC(=O)c2c(-c3ccccc3)noc2C)c1,-8.81
15,COCCCN(C(=S)Nc1cc(C)cc(C)c1)C(C)c1ccncc1 (centres unmarked),-41
16,O=[N+]([O-])CC(c1ccccc1)c1c[nH]c2ccccc12 (centres unmarked),10.6
17,CN1CCC(N(C)C(=O)c2sc3cc(F)ccc3c2Cl)CC1,-47.9
18,O=C(CCCN1C(=O)c2ccccc2C1=O)NCCCN1CCOCC1,20.3
19,CCOC(=O)c1c(NC(=O)CNC2CCCCC2)sc(C)c1C,10.3
20,CN1CCN(C(=O)c2ccccc2-c2nc(-c3ccccc3)no2)CC1,-25.5
21,COc1ccc(/C(C)=N/NC(=O)CCC(=O)Nc2ccc(Cl)cc2Cl)c(OC)c1,-3.74
22,COc1ccc(-n2cc(-c3ccccc3)c3c(N4CCOCC4)ncnc32)cc1,22.5
23,O=C(Nc1c(C(=O)N2CCOCC2)oc2ccccc12)c1cccc([N+](=O)[O-])c1,-20.2
24,Cc1ccc(CCNC(=O)C2CC(c3ccccc3[N+](=O)[O-])=NO2)cc1 (centres unmarked),-20.7
25,CCc1c(C)sc(NC(=O)/C=C/C(=O)O)c1C(N)=O,36.5
26,Cn1c(=O)c2c(ncn2CC(=O)OCC(=O)NC(c2ccccc2)c2ccccc2)n(C)c1=O,-2.22
27,Br.C=CCN1C2=NCCCN2c2ccccc21,-13.9

row,Compound,"hERG current change (%, negative = inhibition) at 10uM [%]"
1,CCN(CC)S(=O)(=O)c1ccc(N2CCOCC2)c(NC(=O)Cc2ccccc2)c1,-36.2
2,CN(CC(=O)N1CCN(c2ccccn2)CC1)S(=O)(=O)c1ccccc1,-12.8
3,CCC(CC)c1nnc(NC(=O)c2cc(-c3ccccc3)nc3ccccc23)s1,9.31
4,CCN1CCN(c2ccc(S(=O)(=O)N3CCCCC3)cc2NC(=O)c2ccc([N+](=O)[O-])s2)CC1,-80.6
5,C/C(=N\Nc1ccccc1)c1c(O)n(Cc2ccccc2)c(=O)[nH]c1=O,8.42
6,CCOC(=O)c1ccc(NC(=O)CCc2nc(-c3ccc(C)cc3)no2)cc1,5.14
7,COc1cccc(C(=O)C2CCCN(C(=O)c3ccccn3)C2)c1 (centres unmarked),3.77
8,O=C(Cn1cnc2ccccc21)Nc1ccc(C(=O)O)cc1.O=C(O)C(=O)O,-71.4
9,COC(CNC(=O)[C@H](CSCc1ccccc1)N1Cc2ccccc2C1=O)OC,-3.49
10,CC(C)CCNC(=O)c1ccc(Cl)c(N)c1,18.9
11,COc1ccc(NC(=O)C23CC4CC(C2)CC(n2cnc(Br)n2)(C4)C3)cc1OC,-2.41
12,COC(=O)c1ccc(CSc2nnc(NC(=O)C3CC(=O)N(Cc4ccc(C)cc4)C3)s2)cc1 (centres unmarked),8.78
13,CCC(=O)NC(c1cccs1)c1cc([N+](=O)[O-])c2cccnc2c1O (centres unmarked),15
14,Cc1cc(NCc2ccco2)nc(N2CCC(C(=O)NC3CCCCC3)CC2)n1,-71.1
15,CC(Oc1ccc(F)cc1)C(=O)NN (centres unmarked),18.6
16,COc1ccc(/C=C/C(=O)NC(=S)N2C[C@H]3C[C@H](C2)c2cccc(=O)n2C3)cc1OC,6.67
17,Cc1ccc(OCC(O)Cn2c(=N)n(CCN3CCCCC3)c3ccccc32)cc1.Cl (centres unmarked),-72.9
18,CC(NC(=O)c1cccc(N(C)C)c1)c1ccc(-n2ccnc2)cc1 (centres unmarked),-68.3
19,COc1ccc(C)cc1NC(=O)c1cc2c(s1)CCC2,-5.71
20,Cc1ccc(S(=O)(=O)N(Cc2ccccc2)c2ccccc2C(=O)NCc2cccnc2)cc1,-33.2
21,CCOCCCNC(=S)N(CCN(CC)CC)Cc1cc2cc3c(cc2[nH]c1=O)OCCO3,7.75
22,CCOc1ccc(CN(C)CC(=O)Nc2ccc3c(c2)CCC3)cc1OC,-39
23,CCCCNC(=O)C1(O)c2cc(Br)ccc2NC(=O)N1c1cccc(OC)c1 (centres unmarked),7.42
24,CC1CCN(S(=O)(=O)c2ccc3ncn(CC(=O)N4CCN(C)CC4)c(=O)c3c2)CC1,-16.3
25,CCN(CC)c1ncnc2sc(C(=O)N3CCN(c4ccc(OC)cc4)CC3)c(C)c12,-41.5
26,CC(=O)c1cccc(NC(=O)COC(=O)CCc2ccc(S(=O)(=O)N3CCOCC3)cc2)c1,6.05
